Assay results from the supplement of paper PMC4466140.

Assays:
Experiment in all cases: SPOT peptide array binding signal intensity (averaged, normalized) (arbitrary units (background-subtracted, floor 0; scale differs between SH3 domains)); higher = stronger binding of the SH3 domain to the peptide
AgAbp1 = target: AgAbp1
Outline: (§1)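 Spot intensities were captured after detection with anti-GST antibody, an HRP-linked anti-mouse secondary and luminol, and quantified with Genespotter. The probes were GST-fused SH3 domains from four yeast species, produced in E. coli BL21(DE3), purified on glutathione Sepharose and incubated at 10 μg/ml overnight at 4°C on cellulose-bound synthetic 15-mer peptides with cysteines replaced by serines. Binding signal is the normalized, background-subtracted spot intensity averaged over replicates, and its arbitrary units differ between domains.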

AgBbc1 = target: AgBbc1
Outline: as §1

AgBem1-D1 = target: AgBem1-D1
Outline: as §1

AgBzz1-D1 = target: AgBzz1-D1
Outline: as §1

AgBzz1-D2 = target: AgBzz1-D2
Outline: as §1

AgCyk3 = target: AgCyk3
Outline: as §1

AgFus1 = target: AgFus1
Outline: as §1

AgHof1 = target: AgHof1
Outline: as §1

AgHse1 = target: AgHse1
Outline: as §1

AgLsb1 = target: AgLsb1
Outline: as §1

AgLsb4 = target: AgLsb4
Outline: as §1

AgMyo5 = target: AgMyo5
Outline: as §1

AgNbp2 = target: AgNbp2
Outline: as §1

AgRvs167 = target: AgRvs167
Outline: as §1

AgSho1 = target: AgSho1
Outline: as §1

AgSla1-D1-D2 = target: AgSla1-D1-D2
Outline: as §1

AgSla1-D3 = target: AgSla1-D3
Outline: as §1

CaAbp1-D1 = target: CaAbp1-D1
Outline: as §1

CaAbp1-D2 = target: CaAbp1-D2
Outline: as §1

CaBbc1 = target: CaBbc1
Outline: as §1

CaBem1-D1 = target: CaBem1-D1
Outline: as §1

CaBzz1-D1 = target: CaBzz1-D1
Outline: as §1

CaBzz1-D2 = target: CaBzz1-D2
Outline: as §1

CaCyk3 = target: CaCyk3
Outline: as §1

CaFus1 = target: CaFus1
Outline: as §1

CaHof1 = target: CaHof1
Outline: as §1

CaHse1 = target: CaHse1
Outline: as §1

CaLsb1 = target: CaLsb1
Outline: as §1

CaLsb4 = target: CaLsb4
Outline: as §1

CaMyo5 = target: CaMyo5
Outline: as §1

CaNbp2 = target: CaNbp2
Outline: as §1

CaRvs167 = target: CaRvs167
Outline: as §1

CaRvs167-3 = target: CaRvs167-3
Outline: as §1

CaSho1 = target: CaSho1
Outline: as §1

CaSla1-D1-D2 = target: CaSla1-D1-D2
Outline: as §1

CaSla1-D3 = target: CaSla1-D3
Outline: as §1

ScAbp1 = target: ScAbp1
Outline: as §1

ScBbc1 = target: ScBbc1
Outline: as §1

ScBem1-D1 = target: ScBem1-D1
Outline: as §1

ScBzz1-D1 = target: ScBzz1-D1
Outline: as §1

ScBzz1-D2 = target: ScBzz1-D2
Outline: as §1

ScCyk3 = target: ScCyk3
Outline: as §1

ScFus1 = target: ScFus1
Outline: as §1

ScHof1 = target: ScHof1
Outline: as §1

ScHse1 = target: ScHse1
Outline: as §1

ScLsb1 = target: ScLsb1
Outline: as §1

ScLsb2 = target: ScLsb2
Outline: as §1

ScLsb3 = target: ScLsb3
Outline: as §1

ScLsb4 = target: ScLsb4
Outline: as §1

ScMyo3 = target: ScMyo3
Outline: as §1

ScMyo5 = target: ScMyo5
Outline: as §1

ScNbp2 = target: ScNbp2
Outline: as §1

ScPex13 = target: ScPex13
Outline: as §1

ScRvs167 = target: ScRvs167
Outline: as §1

ScSho1 = target: ScSho1
Outline: as §1

ScSla1-D1-D2 = target: ScSla1-D1-D2
Outline: as §1

ScSla1-D3 = target: ScSla1-D3
Outline: as §1

SpAbp1-D1 = target: SpAbp1-D1
Outline: as §1

SpBbc1 = target: SpBbc1
Outline: as §1

SpBzz1-D1 = target: SpBzz1-D1
Outline: as §1

SpBzz1-D2 = target: SpBzz1-D2
Outline: as §1

SpCyk3 = target: SpCyk3
Outline: as §1

SpHof1 = target: SpHof1
Outline: as §1

SpHof1-2 = target: SpHof1-2
Outline: as §1

SpHof1-3 = target: SpHof1-3
Outline: as §1

SpHse1 = target: SpHse1
Outline: as §1

SpLsb1 = target: SpLsb1
Outline: as §1

SpLsb4 = target: SpLsb4
Outline: as §1

SpMyo1 = target: SpMyo1
Outline: as §1

SpNbp2 = target: SpNbp2
Outline: as §1

SpPex13 = target: SpPex13
Outline: as §1

SpRvs167 = target: SpRvs167
Outline: as §1

SpSla1-D1-D2 = target: SpSla1-D1-D2
Outline: as §1

SpSla1-D3 = target: SpSla1-D3
Outline: as §1

HKVLRPFLLRRLKKD
SPOT peptide array binding signal intensity (AgAbp1): 172 | SPOT peptide array binding signal intensity (AgBbc1): ≤ 0 | SPOT peptide array binding signal intensity (AgBem1-D1): ≤ 0 | SPOT peptide array binding signal intensity (AgBzz1-D1): 1.5 | SPOT peptide array binding signal intensity (AgBzz1-D2): 31.5 | SPOT peptide array binding signal intensity (AgCyk3): ≤ 0 | SPOT peptide array binding signal intensity (AgFus1): 479 | SPOT peptide array binding signal intensity (AgHof1): 39.4 | SPOT peptide array binding signal intensity (AgHse1): 2970 | SPOT peptide array binding signal intensity (AgLsb1): 0.5 | SPOT peptide array binding signal intensity (AgLsb4): 19.5 | SPOT peptide array binding signal intensity (AgMyo5): ≤ 0 | SPOT peptide array binding signal intensity (AgNbp2): 45.8 | SPOT peptide array binding signal intensity (AgRvs167): 0.5 | SPOT peptide array binding signal intensity (AgSho1): 156 | SPOT peptide array binding signal intensity (AgSla1-D1-D2): 27 | SPOT peptide array binding signal intensity (AgSla1-D3): 2.75 | SPOT peptide array binding signal intensity (CaAbp1-D1): 569 | SPOT peptide array binding signal intensity (CaAbp1-D2): 617 | SPOT peptide array binding signal intensity (CaBbc1): ≤ 0 | SPOT peptide array binding signal intensity (CaBem1-D1): 3.5 | SPOT peptide array binding signal intensity (CaBzz1-D1): ≤ 0 | SPOT peptide array binding signal intensity (CaBzz1-D2): ≤ 0 | SPOT peptide array binding signal intensity (CaCyk3): ≤ 0 | SPOT peptide array binding signal intensity (CaFus1): 2980 | SPOT peptide array binding signal intensity (CaHof1): 7.63e-06 | SPOT peptide array binding signal intensity (CaHse1): 124 | SPOT peptide array binding signal intensity (CaLsb1): ≤ 0 | SPOT peptide array binding signal intensity (CaLsb4): ≤ 0 | SPOT peptide array binding signal intensity (CaMyo5): ≤ 0 | SPOT peptide array binding signal intensity (CaNbp2): 715 | SPOT peptide array binding signal intensity (CaRvs167): 6.08 | SPOT peptide array binding signal intensity (CaRvs167-3): 281 | SPOT peptide array binding signal intensity (CaSho1): 736 | SPOT peptide array binding signal intensity (CaSla1-D1-D2): 8.5 | SPOT peptide array binding signal intensity (CaSla1-D3): 15.5 | SPOT peptide array binding signal intensity (ScAbp1): 271 | SPOT peptide array binding signal intensity (ScBbc1): ≤ 0 | SPOT peptide array binding signal intensity (ScBem1-D1): 19.5 | SPOT peptide array binding signal intensity (ScBzz1-D1): 22.5 | SPOT peptide array binding signal intensity (ScBzz1-D2): ≤ 0 | SPOT peptide array binding signal intensity (ScCyk3): 38 | SPOT peptide array binding signal intensity (ScFus1): 742 | SPOT peptide array binding signal intensity (ScHof1): ≤ 0 | SPOT peptide array binding signal intensity (ScHse1): 2170 | SPOT peptide array binding signal intensity (ScLsb1): ≤ 0 | SPOT peptide array binding signal intensity (ScLsb2): ≤ 0 | SPOT peptide array binding signal intensity (ScLsb3): ≤ 0 | SPOT peptide array binding signal intensity (ScLsb4): ≤ 0 | SPOT peptide array binding signal intensity (ScMyo3): 1.12 | SPOT peptide array binding signal intensity (ScMyo5): 2.5 | SPOT peptide array binding signal intensity (ScNbp2): 102 | SPOT peptide array binding signal intensity (ScPex13): 0.5 | SPOT peptide array binding signal intensity (ScRvs167): 3.42 | SPOT peptide array binding signal intensity (ScSho1): 994 | SPOT peptide array binding signal intensity (ScSla1-D1-D2): ≤ 0 | SPOT peptide array binding signal intensity (ScSla1-D3): 3.25 | SPOT peptide array binding signal intensity (SpAbp1-D1): 250 | SPOT peptide array binding signal intensity (SpBbc1): 3 | SPOT peptide array binding signal intensity (SpBzz1-D1): 70 | SPOT peptide array binding signal intensity (SpBzz1-D2): 7.63e-06 | SPOT peptide array binding signal intensity (SpCyk3): 1.5 | SPOT peptide array binding signal intensity (SpHof1): 74.8 | SPOT peptide array binding signal intensity (SpHof1-2): 4 | SPOT peptide array binding signal intensity (SpHof1-3): 1720 | SPOT peptide array binding signal intensity (SpHse1): 2230 | SPOT peptide array binding signal intensity (SpLsb1): ≤ 0 | SPOT peptide array binding signal intensity (SpLsb4): ≤ 0 | SPOT peptide array binding signal intensity (SpMyo1): 2.62 | SPOT peptide array binding signal intensity (SpNbp2): 222 | SPOT peptide array binding signal intensity (SpPex13): 13.5 | SPOT peptide array binding signal intensity (SpRvs167): 0.333 | SPOT peptide array binding signal intensity (SpSla1-D1-D2): ≤ 0 | SPOT peptide array binding signal intensity (SpSla1-D3): 5.5
